Results filed as inconclusive are left out. More than one record can exist for a structure, and the calls need not agree. Active and inactive are the calls of the source. How the source made its calls, unless noted: active means hit-call score of the fitted dose curve at least 0.9, where 1 is the maximum; inactive means score below 0.9.

The nature of assay [1]: BSK_BT_PBMCCytotoxicity: PBMC Cytotoxicity Assessment in the BioMAP Diversity Plus: BT Assay (AID 2284225).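 Further: PBMC viability measured by Alamar Blue dye reduction fluorescence.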 Conditions: primary human B cells with PBMC. A digest of the protocol: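 75,000 cells/well; cpd 1 h → SEB + TSST-1 (20 ng/mL final each) → 90 h → Alamar Blue 6 h → fluor. 546/580 nm. DMSO = neg. control/baseline.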
Read-out in assay [2]: Secreted IgG (sIgG), gene 3500
Description: BSK_BT_sIgG: BioMAP Diversity Plus: BT Assay for Secreted IgG (sIgG) Biomarker Activity (AID 2284226). As to conditions: primary human B cells with PBMC. A digest of the protocol: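 B cells co-cultured with PBMC were dosed with chemical and secreted IgG quantified by ELISA at 24 h. Activity was fitted in the positive direction relative to DMSO as negative control and baseline.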

Assay [3] in a line: BSK_BT_Bcell_Proliferation: Viability Assessment in the BioMAP Diversity Plus: BT Assay for B cell Proliferation (AID 2284227). Conditions: primary human B cells with PBMC. A digest of the protocol:
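Using a human primary B cell–PBMC co-culture, the assay measures total protein by sulforhodamine B absorbance as a gauge of proliferation after 72 h. Analysis followed the positive fitting direction with DMSO as baseline.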

Read-out in assay [4]: Interleukin 6 (IL6), IL6 (gene 3569)
Description: BSK_BT_xIL6: BioMAP Diversity Plus: BT Assay for Interleukin 6 (IL6) Biomarker Activity (AID 2284228). As to conditions: primary human B cells with PBMC. In short, it runs like this:
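Secreted IL-6 in the primary human B cell plus PBMC system, measured by Luminex at 24 h post-chemical, DMSO as baseline. Alamar Blue viability: 75,000 cells/well, chemical 1 h before SEB/TSST-1 (20 ng/mL each), 90 h, then 6 h dye.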

A short description of assay [5]: IUF_NPC1a_proliferation_area_72hr: Leibniz Research Institute for Environmental Medicine (IUF) 72-hour Neural Progenitor Cell Proliferation Area Assay (NPC1a) (AID 2284208). A digest of the protocol: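 Proliferation read as increase in sphere area by phase-contrast imaging over 72 h continuous compound exposure (no renewal) of hNPC spheres grown with EGF/FGF at 37C, 5% CO2. Growth-factor withdrawal served as positive control; DMSO as baseline.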

Assay [6] in a line: IUF_NPC1_viability_72hr: Viability Assessment at 72 hours in the Leibniz Research Institute for Environmental Medicine (IUF) Neural Progenitor Cell Proliferation Assay (NPC1) (AID 2284209). In short, it runs like this:
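Human fetal-cortex neural progenitor spheres (0.25–0.35 mm, one per well) grown in EGF/FGF proliferation medium at 37C, pH 7.2-7.6, exposed 72 h without renewal; viability read as alamar blue resazurin-to-resorufin fluorescence relative to DMSO.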

A short description of assay [7]: CCTE_Mundy_HCI_Cortical_Synap_Neur_Matur_NeuriteSpotCountPerNeuriteLength: CCTE's Synaptogenesis and Neurite Maturation Assay in rat cortical cells for Neurite Spot Count per Neurite Length, Mundy Lab (AID 2284210). A digest of the protocol:
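Rat primary cortical cultures, AraC added at DIV 5 to suppress glia; chemical exposure from DIV 7 to DIV 12. Fixed cells stained for MAP2 and synaptophysin plus Hoechst; synaptophysin puncta per neurite length quantified by high-content imaging, relative to DMSO.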

The nature of assay [8]: CCTE_Mundy_HCI_Cortical_Synap_Neur_Matur_BPCount: CCTE's Synaptogenesis and Neurite Maturation Assay in rat cortical cells for Branch Point Count, Mundy Lab (AID 2284211). A digest of the protocol: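 Branch point number is quantified by automated imaging of fluorescently labelled neurites and synapses in rat primary cortical neurons exposed from DIV 7 to DIV 12. Activity is analysed relative to DMSO negative control.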

Assay [9] in a line: CCTE_Mundy_HCI_Cortical_NOG_NeuriteCount: CCTE's Neurite Outgrowth Assay in rat cortical cells for Neurite Count, Mundy Lab (AID 2284212).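 Further: cells fixed about two days after chemical exposure began.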 In short, it runs like this: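 Neurite number per cell from high-content imaging of betaIII-tubulin immunostaining, with Hoechst nuclear counterstain.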
A short description of assay [10]: CCTE_Mundy_HCI_Cortical_NOG_NeuriteLength: CCTE's Neurite Outgrowth Assay in rat cortical cells for Neurite Length, Mundy Lab (AID 2284213).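 On AC50: neurites imaged about 48 to 50 h after chemical exposure began.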 A digest of the protocol: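 Neurite length was read by high-content imaging of βIII-tubulin-labelled neurites in rat primary cortical cultures. Activity was fitted relative to DMSO.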
Assay [11] is described as follows: CCTE_Mundy_HCI_Cortical_Synap_Neur_Matur_NeuriteLength: CCTE's Synaptogenesis and Neurite Maturation Assay in rat cortical cells for Neurite Length, Mundy Lab (AID 2284214). In short, it runs like this: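 Rat primary cortical cells were plated, treated with AraC at DIV 5 to arrest glial growth, then chemical-dosed with media change at DIV 7 through DIV 12. Fixed cells stained for MAP2, synaptophysin and Hoechst; neurite length quantified by high-content imaging.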

Assay [12] in a line: CCTE_Mundy_HCI_Cortical_Synap_Neur_Matur_NeuriteSpotCountPerNeuron: CCTE's Synaptogenesis and Neurite Maturation Assay in rat cortical cells for Neurite Spot Count per Neuron Count, Mundy Lab (AID 2284215). In short, it runs like this:
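High-content imaging counts synaptophysin puncta along MAP2-labelled neurites per neuron after chemical exposure of rat cortical cells from DIV 7 to termination at DIV 12 (AraC added DIV 5). Loss of signal relative to DMSO.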

Assay [13] is described as follows: CCTE_Mundy_HCI_Cortical_Synap_Neur_Matur_SynapseCount: CCTE's Synaptogenesis and Neurite Maturation Assay in rat cortical cells for Synapse Count, Mundy Lab (AID 2284218). In short, it runs like this:
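Rat primary cortical cells in 96-well plates received AraC at DIV 5 and were dosed with chemicals at DIV 7 with media change, through DIV 12 (288.33 h). Synapses per neuron counted by high-content imaging of MAP2/synaptophysin/Hoechst staining, versus DMSO baseline.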

Assay [14] in a line: CCTE_Mundy_HCI_Cortical_Synap_Neur_Matur_NeuriteCount: CCTE's Synaptogenesis and Neurite Maturation Assay in rat cortical cells for Neurite Count, Mundy Lab (AID 2284222).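 On outcome: exposure from day 7 to day 12 in vitro with readout at day 12.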 In short, it runs like this:
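In this multiplexed morphology readout, rat primary cortical neurons are fixed at DIV 12 following dosing at DIV 7 and stained for MAP2, synaptophysin and nuclei. High-content image analysis yields neurite count.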

Assay [15] in a line: CCTE_Mundy_HCI_Cortical_Synap_Neur_Matur_CellBodySpotCount: CCTE's Synaptogenesis and Neurite Maturation Assay in rat cortical cells for Cell Body Spot Count, Mundy Lab (AID 2284223). In short, it runs like this:
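High-content imaging counts synaptophysin puncta on neuronal cell bodies per neuron after MAP2/synaptophysin immunostaining. Rat primary cortical cells, glia arrested with AraC at DIV 5, were exposed DIV 7–12; signal decrease measured against DMSO.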

Assay [16] can be described thus: TAMU_PeakParms_SingleDonor1434_Chronotropy: Texas A&M University (TAMU) 1.5-hr Human Induced Pluripotent Stem Cell (iPSC)-derived Cardiomyocytes Calcium (Ca+2) Flux Assay for Cardiotoxicity: Chronotropy (changes in peak frequency) (AID 2284217). Conditions: actives raise or lower the signal. In short, it runs like this:
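Using fluorescent Ca2+ flux, average beats per second are measured in human iPSC-derived cardiomyocytes treated 90 min (0.5% DMSO vehicle, 0.2–100 uM). Non-beating data points are removed; activity is modeled in both directions relative to DMSO controls.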

The nature of assay [17]: CCTE_Mundy_HCI_hN2_NOG_NeuriteLength: CCTE's Neurite Outgrowth Assay in human hN2 cells for Neurite Length, Mundy Lab (AID 2284220; active means hit-call score of the fitted dose curve at least 0.9, where 1 is the maximum). In short, it runs like this: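 Read-out is neurite length from high-content imaging of βIII-tubulin/Alexa Fluor-488-labelled neurons, referenced to DMSO controls.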
The nature of assay [18]: CCTE_Mundy_HCI_hN2_NOG_NeuronCount: CCTE's Neurite Outgrowth Assay in human hN2 cells for Neuron Count, Mundy Lab (AID 2284221; active means hit-call score of the fitted dose curve at least 0.9, where 1 is the maximum). In short, it runs like this:
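Read-out is the number of betaIII-tubulin-positive neurons imaged by automated high-content analysis, with DMSO as negative control.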

Assay [19] in a line: CCTE_Mundy_HCI_hNP1_Pro_ResponderAvgInten: CCTE's Proliferation Assay in human neuroprogenitor cells, Mundy Lab (AID 2284224; active means hit-call score of the fitted dose curve at least 0.9, where 1 is the maximum;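 further: human neural progenitor cells hNP1 derived from WA09 embryonic stem cells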). A digest of the protocol: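 Proliferation read as average intensity of BrdU-positive cells, imaged at 26.25 h post-dosing: chemical exposure started after 40–44 h culture, BrdU during final 4 h, paraformaldehyde fixation. Positive-direction fit relative to DMSO.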

A word on the AC50: it is the midpoint of the concentration-response curve, whichever way the signal moves. `O=C(O)C(F)(F)C(F)(F)C(F)(F)C(F)(F)C(F)(F)C(F)(F)C(F)(F)C(F)(F)F`: the result in [1], in assay [2], in [3] and in [4] was inactive. Also, the AC50 in [3] is 30 µM (active).

On to `O=S(=O)(O)C(F)(F)C(F)(F)C(F)(F)C(F)(F)F`, for which the compound was called inactive in assay [5], in assay [6], in assay [7], in assay [8], in [9] and in assay [10]. The call in assay [11], in [12], in [13], in [14], in [15] and in assay [1] was inactive. For the same compound, the outcome in assay [2], in [3] and in [4] was inactive.

Consider `ClC1=C(Cl)[C@]2(Cl)[C@@H]3[C@@H]4C[C@@H]([C@H]5O[C@@H]45)[C@@H]3[C@@]1(Cl)C2(Cl)Cl`, for which the AC50 was 25.5 µM (active) in assay [7]; 8.83 µM (active) in assay [10]; 12.8 µM (active) in [11]; 13 µM (active) in assay [12]; 4.73 µM (active) in assay [16]; 13.2 µM (active) in assay [13]. The AC50 is 50 µM (active) in assay [18], 24 µM (active) in assay [15] and 25.2 µM (active) in [19]. The outcome in assay [17] was inactive.

Regarding `COc1ccc(O)c(C(C)(C)C)c1`, the result in assay [7], in assay [8], in assay [9], in [10], in [11] and in assay [12] was inactive. The call in [13], in [14], in [15] and in assay [19] was inactive.

As for `O=C(O)C(F)(F)C(F)(F)C(F)(F)C(F)(F)C(F)(F)C(F)(F)C(F)(F)C(F)(F)C(F)(F)F`, the AC50 was 5.95 µM (active) in assay [1] and 20.4 µM (active) in assay [3]. Further, the outcome in [1], in assay [2], in [3] and in assay [4] was inactive.

With `Sc1ccccc1`, the outcome in [1], in [2], in [3] and in [4] was inactive.

For the compound `CO/C=C(/C(=O)OC)c1ccccc1COc1cccc(C(F)(F)F)n1`, the AC50 was 12.6 µM (active) in assay [5]; 25.3 µM (active) in assay [6]; 1.09 µM (active) in assay [7]; 1.16 µM (active) in [8]; 1.55 µM (active) in assay [9]; 1.43 µM (active) in assay [10]. Moreover, the concentration at half-maximal activity (AC50) in [11] was 0.731 µM (active); in [12] it was 0.688 µM (active); in assay [13] it was 0.871 µM (active); in assay [14], 1.46 µM (active); in assay [15] it was 1.16 µM (active); in assay [19], 86.9 µM (active).

The record behind these values is PubChem BioAssay (EPA / NIEHS).
